{"source": "the supplement of paper PMC6555819", "data": [{"tested_on": "LXRb:RXRa (NR concentration 270 nM, RXRa partner concentration 90 nM)", "assay": "PBM binding z-score (relative to random genomic background probes); higher = stronger binding; sequences stand for … in GC…GCGATTGACAGCGTAGAATGAAGG", "method_in_brief": "(§1)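 Binding buffer was PBS pH 7.4 with 2% milk, 0.02% Triton X-100, 1 mM DTT, 0.2 mg/mL BSA and 0.4 mg/ml salmon testes DNA. In it, ligand-free nuclear receptor dimers were incubated 1 h on custom Agilent 4×180K protein-binding microarrays carrying double-stranded probes. Antibodies against each partner (one per run) detected binding, and z-scores were calculated against random background probes after regression normalization of scanned fluorescence.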", "values": [{"sequence": "TCATATAGGTAACCAGGTGAAAGTCCGTAAGTTA", "PBM binding z-score": 1.04}, {"sequence": "TGAATGAGGCTATAAGATCAGGGAACGTTGCAAA", "PBM binding z-score": -0.726}, {"sequence": "CCGACTGGGCCAAGGTTACCATAACGCACAGCCA", "PBM binding z-score": 0.279}, {"sequence": "AGAATGAGGTTATTAAGGTCAGGGAATTGCGGTC", "PBM binding z-score": 3.59}, {"sequence": "CCTTACGAGTCACGAGGTTATAGCACGACGAGCG", "PBM binding z-score": 1.22}, {"sequence": "GCTATTAGTTGAAAGGGCCACCGAATGATTCTCG", "PBM binding z-score": -0.256}, {"sequence": "GCTATTAGTTGAAAGGGCAACCGCATGATTCTCG", "PBM binding z-score": 0.909}, {"sequence": "CCTGCTTGGTCATGGTCAGCTAATCTACAGTATG", "PBM binding z-score": -0.459}, {"sequence": "CAAACTAGGTCACAGAGTTCAAAGTCCGTGCGTA", "PBM binding z-score": 4.98}, {"sequence": "CGTCAAAGTTCACGGTAACGTAACAGAAAGCAGC", "PBM binding z-score": 4.09}, {"sequence": "ATCTCTAGGTAAAGATAATTCAGTGAATGCAAAT", "PBM binding z-score": 0.485}, {"sequence": "GGAACAAGGGCATTCGAGTTGATAGCATGGCGAT", "PBM binding z-score": 0.349}, {"sequence": "CCTACTGGGGCATAAGGTTACCATAAGCCAGCCC", "PBM binding z-score": 0.717}, {"sequence": "GATACAGGGTCAAGGCCAGAGCACGCGTATTGAT", "PBM binding z-score": 3.67}, {"sequence": "CCTAGTTGGTCAAGGTCACTCACGCTATAGGTAC", "PBM binding z-score": 3.17}, {"sequence": "TAGCCTGGGTCATTGGGCCAGTATAGTACGCATC", "PBM binding z-score": 1.36}, {"sequence": "ATCTCTAGTTAAAAGTTCAGTGAATCCCGAGGAT", "PBM binding z-score": 0.877}, {"sequence": "TCTGCTAGGTCAGTGGGTCAGCTAACGAGCTGCC", "PBM binding z-score": 0.738}, {"sequence": "CCTTACGGGTCACGAGGTTTTAGCACGACGAGCG", "PBM binding z-score": 3.4}, {"sequence": "GCTTACGGGTCAAAGGCTATAGCATGAATAGAAT", "PBM binding z-score": 3.82}, {"sequence": "AGAATGAGGTTATTAAGTTCAGGGAATTGCGGTC", "PBM binding z-score": 1.95}, {"sequence": "ACAGACAGGTGATGAAGGTAACTCCGGCTATCAT", "PBM binding z-score": -0.149}, {"sequence": "ATCTCTAGGTAACAAGTTCAGTGAAAGAGAGGAC", "PBM binding z-score": 0.886}, {"sequence": "CGTCCAAGGTCAAACGTCAGTGAAGAGATGACGG", "PBM binding z-score": 4.54}, {"sequence": "AGTCACAGTTCAGGACGAGGTAACGTAAAGCACG", "PBM binding z-score": 0.666}, {"sequence": "ACAGACAGGTGAGTGAAGGTAGCTCAGCTGGACG", "PBM binding z-score": -0.796}, {"sequence": "TTACCAAGGTGAAAGGTCGTTGGTGCACGCCTTG", "PBM binding z-score": 2.87}, {"sequence": "GCTGCTAGGTCAACTCATGGTCAGCTAAAGCTCG", "PBM binding z-score": 2.29}, {"sequence": "CGCACTAGGTCAAGGACAGTGAATCTCCGCACGC", "PBM binding z-score": 1.46}, {"sequence": "CCAACTAGGTCATCCAGGACAGTGAATACATTGA", "PBM binding z-score": 2.48}, {"sequence": "GCATATAGGTAGTACAAGGTGAAAGTCCGATTGT", "PBM binding z-score": 0.269}, {"sequence": "GTGCCAAGGTGAATAGGTCGTTGATGAGTAGGCG", "PBM binding z-score": 0.408}, {"sequence": "CGTCCAAGGTCAATGCTATGTCAGTGAAAGCATT", "PBM binding z-score": 3.67}, {"sequence": "CGTCCAAGGTCTATGCTAGGTCAGTGAAAGCATT", "PBM binding z-score": 2.27}, {"sequence": "CGAACGAGGGCATGAGTTGATAGAAAATGCCGAT", "PBM binding z-score": 0.256}, {"sequence": "CGTCCAAGGTGAAAGGTCAGTGAAGAGATGACGG", "PBM binding z-score": 3.61}, {"sequence": "CAAACTATGTCACAGAGGTCAAAGTCCGTGCGTA", "PBM binding z-score": 5.11}, {"sequence": "TCTTGAAGATCAAAGGTTAAGAAAGCCGAAGCCT", "PBM binding z-score": 2.16}, {"sequence": "TTACCAAGGTGATAGGTCGTTGATGCACGCCTTG", "PBM binding z-score": 0.514}, {"sequence": "TCTGCTTGGTCAGTTGGTCAGCTAACGAGCTGCC", "PBM binding z-score": -0.763}]}, {"tested_on": "LXRb homodimer (NR concentration 270 nM)", "assay": "PBM binding z-score (relative to random genomic background probes); higher = stronger binding; sequences stand for … in GC…GCGATTGACAGCGTAGAATGAAGG", "method_in_brief": "as §1", "values": [{"sequence": "TCATATAGGTAACCAGGTGAAAGTCCGTAAGTTA", "PBM binding z-score": 0.073}, {"sequence": "TGAATGAGGCTATAAGATCAGGGAACGTTGCAAA", "PBM binding z-score": -0.998}, {"sequence": "CCGACTGGGCCAAGGTTACCATAACGCACAGCCA", "PBM binding z-score": -1.2}, {"sequence": "AGAATGAGGTTATTAAGGTCAGGGAATTGCGGTC", "PBM binding z-score": 0.546}, {"sequence": "CCTTACGAGTCACGAGGTTATAGCACGACGAGCG", "PBM binding z-score": 0.355}, {"sequence": "GCTATTAGTTGAAAGGGCCACCGAATGATTCTCG", "PBM binding z-score": -0.647}, {"sequence": "GCTATTAGTTGAAAGGGCAACCGCATGATTCTCG", "PBM binding z-score": -0.00487}, {"sequence": "CCTGCTTGGTCATGGTCAGCTAATCTACAGTATG", "PBM binding z-score": -0.639}, {"sequence": "CAAACTAGGTCACAGAGTTCAAAGTCCGTGCGTA", "PBM binding z-score": 0.834}, {"sequence": "CGTCAAAGTTCACGGTAACGTAACAGAAAGCAGC", "PBM binding z-score": 0.842}, {"sequence": "ATCTCTAGGTAAAGATAATTCAGTGAATGCAAAT", "PBM binding z-score": 0.372}, {"sequence": "GGAACAAGGGCATTCGAGTTGATAGCATGGCGAT", "PBM binding z-score": -0.333}, {"sequence": "CCTACTGGGGCATAAGGTTACCATAAGCCAGCCC", "PBM binding z-score": -0.859}, {"sequence": "GATACAGGGTCAAGGCCAGAGCACGCGTATTGAT", "PBM binding z-score": -0.301}, {"sequence": "CCTAGTTGGTCAAGGTCACTCACGCTATAGGTAC", "PBM binding z-score": 0.615}, {"sequence": "TAGCCTGGGTCATTGGGCCAGTATAGTACGCATC", "PBM binding z-score": -0.556}, {"sequence": "ATCTCTAGTTAAAAGTTCAGTGAATCCCGAGGAT", "PBM binding z-score": 1.25}, {"sequence": "TCTGCTAGGTCAGTGGGTCAGCTAACGAGCTGCC", "PBM binding z-score": 0.0153}, {"sequence": "CCTTACGGGTCACGAGGTTTTAGCACGACGAGCG", "PBM binding z-score": -0.145}, {"sequence": "GCTTACGGGTCAAAGGCTATAGCATGAATAGAAT", "PBM binding z-score": 0.0561}, {"sequence": "AGAATGAGGTTATTAAGTTCAGGGAATTGCGGTC", "PBM binding z-score": 0.228}, {"sequence": "ACAGACAGGTGATGAAGGTAACTCCGGCTATCAT", "PBM binding z-score": -0.444}, {"sequence": "ATCTCTAGGTAACAAGTTCAGTGAAAGAGAGGAC", "PBM binding z-score": 1.21}, {"sequence": "CGTCCAAGGTCAAACGTCAGTGAAGAGATGACGG", "PBM binding z-score": 1.77}, {"sequence": "AGTCACAGTTCAGGACGAGGTAACGTAAAGCACG", "PBM binding z-score": -0.159}, {"sequence": "ACAGACAGGTGAGTGAAGGTAGCTCAGCTGGACG", "PBM binding z-score": -0.607}, {"sequence": "TTACCAAGGTGAAAGGTCGTTGGTGCACGCCTTG", "PBM binding z-score": -0.67}, {"sequence": "GCTGCTAGGTCAACTCATGGTCAGCTAAAGCTCG", "PBM binding z-score": 0.577}, {"sequence": "CGCACTAGGTCAAGGACAGTGAATCTCCGCACGC", "PBM binding z-score": 0.1}, {"sequence": "CCAACTAGGTCATCCAGGACAGTGAATACATTGA", "PBM binding z-score": 0.7}, {"sequence": "GCATATAGGTAGTACAAGGTGAAAGTCCGATTGT", "PBM binding z-score": -0.562}, {"sequence": "GTGCCAAGGTGAATAGGTCGTTGATGAGTAGGCG", "PBM binding z-score": -0.536}, {"sequence": "CGTCCAAGGTCAATGCTATGTCAGTGAAAGCATT", "PBM binding z-score": 0.692}, {"sequence": "CGTCCAAGGTCTATGCTAGGTCAGTGAAAGCATT", "PBM binding z-score": -0.26}, {"sequence": "CGAACGAGGGCATGAGTTGATAGAAAATGCCGAT", "PBM binding z-score": -0.832}, {"sequence": "CGTCCAAGGTGAAAGGTCAGTGAAGAGATGACGG", "PBM binding z-score": -0.321}, {"sequence": "CAAACTATGTCACAGAGGTCAAAGTCCGTGCGTA", "PBM binding z-score": 2.14}, {"sequence": "TCTTGAAGATCAAAGGTTAAGAAAGCCGAAGCCT", "PBM binding z-score": -0.506}, {"sequence": "TTACCAAGGTGATAGGTCGTTGATGCACGCCTTG", "PBM binding z-score": -0.482}, {"sequence": "TCTGCTTGGTCAGTTGGTCAGCTAACGAGCTGCC", "PBM binding z-score": -0.0318}]}]}
